Source: PubChem BioAssay AID652122 (NMMLSC, 2013)

Experiment: myeloid differentiation promoters, wild-type HoxA9 cells, dose response, cell-based, flow cytometry, Powder Set01 subset01 (AID 652122)
Settings: HoxA9 wt myeloid cells, GFP+/MAC1+ differentiation; series mostly up to 10 µM; percent double positive (differentiation): at the top concentration;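 active = at least 15% of cells fluorescing red and green at top dose, and half-maximal dose below 10 µM; inactive = the rest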

Percent double positive (differentiation), inactive:
Cc1ccc(Nc2nc(=O)c3cccnc3s2)c(Br)c1 14.1%
O=C(CCNC(=O)c1ccc(Cl)cc1)NC1CCCc2ccccc21 (stereo not drawn) 9.24%
O=C(O)c1cccnc1Nc1ccc(Cl)cc1 16.6%
